# “And” between values parts separate entries of the source, which are not always exact repeats. Equal entries are not always repeated. Inconclusive results are not listed. Where a call stands in place of a potency, no number is given. Values without a mark were called inactive. The source made the active and inactive calls. The call rests on the fitted dose curve; in most records, active means well fitted curve in the direction sought with a large enough effect in the repeat runs; inconclusive means weak or mixed curves; inactive means no such curve, though single readings can be large; an effect the other way counts as inactive or inconclusive.
# Assay: qHTS RealTime-Glo MT Cell Viability Assay in HepG2 cells - 40 hour (AID 1224870); further: nearly all actives have a fitted effect of over 50% in size
# Settings: RealTime-Glo luminescence; series mostly up to 76.8 µM; activity change, negative = cytotoxic: at the top concentration
# How it was run: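 Real-time viability: cells seeded at 600 per well together with NanoLuc and cell-permeant prosubstrate, compounds added after 5 h incubation. Luminescence tracked at 0, 8, 16, 24, 32 and 40 h of exposure.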
Compound,Potency,"activity change, negative = cytotoxic"
CCCCC(CC)COC(=O)c1ccc(C(=O)OCC(CC)CCCC)c(C(=O)OCC(CC)CCCC)c1 (stereo unspecified),inactive,
C=C(C)C(=O)OCC1CO1 (stereo unspecified),inactive,
CCOC(=S)S,inactive,
CCN(CC)N=O,inactive,
COc1ccc(C(CN(C)C)C2(O)CCCCC2)cc1 (stereo unspecified),inactive,
CCCCCCCCCCCOC(=O)c1ccccc1C(=O)OCCCCCCCCCCC,inactive,
c1ccc(P(c2ccccc2)c2ccccc2)cc1,inactive,
Cc1ccc(OP(=O)(Oc2ccc(C)cc2)Oc2ccc(C)cc2)cc1,inactive,
COc1ccc(C=O)cc1,inactive,
CNC(=O)Oc1cccc2c1OC(C)(C)O2,inactive,
O=C1C=CC(=O)C=C1,inactive,
C=CC(=O)OCCO,inactive,
CCN(CC)C(=O)/C(Cl)=C(\C)OP(=O)(OC)OC,inactive,
Nc1cccnc1,inactive,
Nc1ccc(Cl)c(Cl)c1,inactive,
CCCCN(CC)c1c([N+](=O)[O-])cc(C(F)(F)F)cc1[N+](=O)[O-],inactive,
CCC(CC)Nc1c([N+](=O)[O-])cc(C)c(C)c1[N+](=O)[O-],inactive,
CCCCCCCCOC(=O)c1ccccc1C(=O)OCCCCCCCC,,-2.87%
C1=Cc2cccc3cccc1c23,inactive,

Compound,Potency,"activity change, negative = cytotoxic"
CCOCN(C(=O)CCl)c1c(C)cccc1CC,inactive,
CCN(CC)C(=O)SCc1ccc(Cl)cc1,inactive,
COP(=S)(OC)Oc1cc(Cl)c(Cl)cc1Cl,inactive,
C[C@]12CCC(=O)C(O)=C1CC[C@@H]1[C@@H]2CC[C@]2(C)C(=O)CC[C@@H]12,inactive,
O=[N+]([O-])c1cccc2ccccc12,inactive,
N#Cc1cc(Br)c(O)c(Br)c1,inactive,
CCc1cccc(CC)c1N(COC)C(=O)CCl,inactive,
CCOc1cc(C=O)ccc1O,inactive,
N#CC(Br)Br,inactive,
Clc1nc(Cl)nc(Cl)n1,inactive,
COP(=O)(OC)OC,inactive,
CC(O)CCO (stereo unspecified),inactive,
CCN(N=O)C(N)=O,inactive,
NNC(=S)NN,inactive,
OCC(O)CO,inactive,
S=C1NCCN1,inactive,
CC(C)c1ccc(CO)cc1,inactive,
Oc1cc(Cl)c(Cl)cc1Cl,inactive,
CC(C)(OOC(C)(C)c1ccccc1)c1ccccc1,inactive,

# Assay: A CellTox Green Cytotoxicity Assay to monitor cytotoxicity in HEK293 cells - 40 hour (AID 1224871); further: nearly all actives have a fitted effect of over 45% in size; further: potency means the concentration at half of the fitted maximal effect
# Settings: CellTox Green fluorescence; series mostly up to 76.8 µM; cytotoxicity increase: at the top concentration
# How it was run: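 Fluorescence from a DNA-binding dye excluded by viable cells was measured repeatedly in the same HEK293 wells (600 cells/well) during continuous compound exposure at 37 C. Each assay gives one read point: 0, 8, 16, 24, 32 or 40 h.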
Compound,Potency,cytotoxicity increase
CCCCC(CC)COC(=O)c1ccc(C(=O)OCC(CC)CCCC)c(C(=O)OCC(CC)CCCC)c1 (stereo unspecified),inactive,
C=C(C)C(=O)OCC1CO1 (stereo unspecified),inactive,
CCOC(=S)S,inactive,
CCN(CC)N=O,inactive,
COc1ccc(C(CN(C)C)C2(O)CCCCC2)cc1 (stereo unspecified),inactive,
CCCCCCCCCCCOC(=O)c1ccccc1C(=O)OCCCCCCCCCCC,inactive,
c1ccc(P(c2ccccc2)c2ccccc2)cc1,inactive,
Cc1ccc(OP(=O)(Oc2ccc(C)cc2)Oc2ccc(C)cc2)cc1,inactive,
COc1ccc(C=O)cc1,inactive,
CNC(=O)Oc1cccc2c1OC(C)(C)O2,,-0.344%
O=C1C=CC(=O)C=C1,inactive,
C=CC(=O)OCCO,,0.206%
CCN(CC)C(=O)/C(Cl)=C(\C)OP(=O)(OC)OC,inactive,
Nc1cccnc1,inactive,
Nc1ccc(Cl)c(Cl)c1,inactive,
CCCCN(CC)c1c([N+](=O)[O-])cc(C(F)(F)F)cc1[N+](=O)[O-],inactive,
CCC(CC)Nc1c([N+](=O)[O-])cc(C)c(C)c1[N+](=O)[O-],inactive,
CCCCCCCCOC(=O)c1ccccc1C(=O)OCCCCCCCC,inactive,
C1=Cc2cccc3cccc1c23,49 µM (active),

Compound,Potency,cytotoxicity increase
CCOCN(C(=O)CCl)c1c(C)cccc1CC,,9.03%
CCN(CC)C(=O)SCc1ccc(Cl)cc1,inactive,
COP(=S)(OC)Oc1cc(Cl)c(Cl)cc1Cl,inactive,
C[C@]12CCC(=O)C(O)=C1CC[C@@H]1[C@@H]2CC[C@]2(C)C(=O)CC[C@@H]12,inactive,
O=[N+]([O-])c1cccc2ccccc12,inactive,
N#Cc1cc(Br)c(O)c(Br)c1,inactive,
CCc1cccc(CC)c1N(COC)C(=O)CCl,inactive,
CCOc1cc(C=O)ccc1O,inactive,
N#CC(Br)Br,inactive,
Clc1nc(Cl)nc(Cl)n1,inactive,
COP(=O)(OC)OC,,-23.1%
CC(O)CCO (stereo unspecified),inactive,
CCN(N=O)C(N)=O,inactive,
NNC(=S)NN,inactive,
OCC(O)CO,inactive,
S=C1NCCN1,inactive,
CC(C)c1ccc(CO)cc1,inactive,
Oc1cc(Cl)c(Cl)cc1Cl,inactive,
CC(C)(OOC(C)(C)c1ccccc1)c1ccccc1,24.2 µM (active) and 49 µM (active),

# — PubChem BioAssay (Tox21)
